The campaign covered roughly 150,000 compounds. About 1,000 (0.67%) were called active. No stated cut-off is given here; in the data, active means % elongation below about 90%; inactive means the rest, inconclusive results apart. This excerpt belongs to a sample that is enriched for actives.

The test addresses Genome polyprotein (Poliovirus type 1 (strain Mahoney)) (UniProt P03300). The experiment in a line: inhibitors of poliovirus polymerase RNA elongation – biochemical, fluorescence polarization, total intensity, primary screen (AID 588519). On z-score: compound at 16.7 µg/mL. Particulars: stronger effect = lower value; for % elongation: compound at 16.7 µg/mL; for z-score: measured here: FP z-score. Background: In fluorescence polarisation assays a small probe gives low polarisation when free and higher when bound to something large.

[1] abbreviates: measured here: total intensity read-out.

Genome polyprotein (Poliovirus type 1 (strain Mahoney)), sequence (P03300 1749-2209 limits assumed): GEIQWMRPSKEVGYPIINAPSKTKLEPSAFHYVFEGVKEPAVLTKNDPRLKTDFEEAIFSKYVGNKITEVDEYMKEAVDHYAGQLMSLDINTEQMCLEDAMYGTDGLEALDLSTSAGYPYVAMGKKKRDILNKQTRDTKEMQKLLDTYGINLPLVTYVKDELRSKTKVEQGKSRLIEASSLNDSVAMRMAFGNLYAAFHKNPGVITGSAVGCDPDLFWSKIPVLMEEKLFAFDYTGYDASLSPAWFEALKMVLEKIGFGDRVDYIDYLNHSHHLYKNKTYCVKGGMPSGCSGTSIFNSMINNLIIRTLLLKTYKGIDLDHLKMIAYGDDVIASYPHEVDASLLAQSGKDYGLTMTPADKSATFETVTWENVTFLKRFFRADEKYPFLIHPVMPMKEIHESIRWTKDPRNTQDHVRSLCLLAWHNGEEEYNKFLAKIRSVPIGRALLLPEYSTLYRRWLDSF

As to `CCOC(=O)c1sc(NC(=O)/C=C/c2ccc(C(C)C)cc2)c(C(=O)OCC)c1C`, the % elongation was 105% (inactive) and the z-score is 0.3. Moreover, under setting [1], the % elongation amounted to 109%.
In the same order, the values of `COC(=O)c1ccccc1NC(=O)C1CC(c2cccc(Br)c2)=NO1` (stereo not given) are 104% (inactive), 0.6 and 106%.
On to `O=C(CSc1ccc(Br)cc1)c1ccco1`, for which the % elongation is 97% (inactive) and the z-score was -0.9. Also, the % elongation under setting [1] was found to be 89%.
`CCCCCCn1nnc2sc(-c3ccccc3)cc2c1=O`: the % elongation is 121% (inactive) and the z-score was determined as 2.3. The % elongation under setting [1] was 118%.
In the same order, the values of `Cc1ccc(Cl)cc1NC(=O)C(C)n1nnc2sc(-c3ccccc3)cc2c1=O` (stereo not given) are 65% (active), -6.8 and 65%.
Taken in the same sequence, the figures for `O=C(O)CN1C(=O)/C(=C2/OC(=O)c3ccccc32)SC1=S` were 101% (inactive), -0.1 and 99%.
As for `CCOCCCNC(=O)c1c(NC(=O)Cc2coc3ccc(C)cc23)sc2c1CCC2`, the % elongation was 116% (inactive) and the z-score stood at 0.1. Further, the % elongation under setting [1] was determined as 114%.
Taken in the same sequence, the figures for `COc1ccccc1CNC(=O)CS(=O)(=O)c1cccc2nsnc12` were 105% (inactive), -0.4 and 112%.
Taken in the same sequence, the figures for `CCCCOC(=O)Nc1nccs1` were 100% (inactive), -0.4 and 99%.
In the same order, the values of `CC(C)c1ccc(NC(=O)Cn2c3ncccc3c(=O)n2-c2ccccc2)cc1` are 33% (active), -5.2 and 49%.
Take `CC1CC(C)CN(C(=O)C(C)Sc2nnnn2-c2ccc(Cl)cc2)C1` (stereo not given): the % elongation was 98% (inactive) and the z-score was -0.5. Moreover, the % elongation under setting [1] was determined as 99%.
In the same order, the values of `CCOC(=O)C1(C(=O)OCC)C(c2ccccc2)CC(=O)CC1c1ccccc1` (stereo not given) are 99% (inactive), -0.3 and 96%.
As to `CCN(CC)S(=O)(=O)c1cc(C(=O)N2CCN(Cc3ccc4c(c3)OCO4)CC2)ccc1Cl`, the % elongation was 109% (inactive) and the z-score came out at 0.8. For the same compound, under setting [1], the % elongation amounted to 109%.
Taken in the same sequence, the figures for `N#Cc1c(/N=C/c2c(O)[nH]c(=O)[nH]c2=O)sc2c1CCC2` were 110% (inactive), 1.2 and 130%.
With `CN(C)/N=C/C=C1\CCC/C(=C\C=N\N(C)C)C1=O`, the % elongation was 165% (inactive) and the z-score is 6.6. The % elongation under setting [1] was found to be 154%.
In the same order, the values of `COc1ccc(CN2CNc3c(c(C)nn3-c3ccccc3)C2)cc1` are 100% (inactive), -1 and 106%.
As for `CC(NC(=O)Nc1cccnc1)N1C(=O)C2C3C=CC(C3)C2C1=O` (stereo not given), the % elongation is 100% (inactive) and the z-score is -0.4. Besides, under setting [1], the % elongation stood at 103%.
In the same order, the values of `Cc1cc(=O)[nH]c(SC(C)C(=O)NC2CCCCC2)n1` (stereo not given) are 99% (inactive), -0.4 and 103%.
Taken in the same sequence, the figures for `CCOC(=O)c1c(NC(=O)c2cc(-n3cnnc3)ccc2Cl)sc2c1CCCC2` were 99% (inactive), -0.5 and 100%.
In the case of `CC(C)NC(=O)CCc1c[nH]c2ccccc12`, the % elongation is 62% (active) and the z-score is -4.7. Further, the % elongation under setting [1] is 68%.
As for `CCn1c(SCc2cc(=O)oc3cc(NC(C)=O)ccc23)nnc1-c1ccccc1`, the % elongation is 100% (inactive) and the z-score is -0.5. Further, the % elongation under setting [1] turned out to be 111%.
In the same order, the values of `Cc1cccc(OCCCC(=O)Nc2sc3c(c2C(N)=O)CCC(C)C3)c1` (stereo not given) are 101% (inactive), -0.6 and 102%.
Taken in the same sequence, the figures for `Cc1cc(C)c2nc3nc(C)cc(C)c3c(N)c2c1` were 90% (active), -2.4 and 76%.
In the same order, the values of `N#CC1=C2Sc3ccccc3N2CC1=O` are 97% (inactive), -1 and 165%.
Regarding `CCOc1ccccc1NC(=O)Cn1c2ncccc2c(=O)n1-c1ccc(C)c(C)c1`, the % elongation was 107% (inactive) and the z-score was 0. The % elongation under setting [1] is 105%.
Taken in the same sequence, the figures for `CCOC(=O)C1(C2(O)C(=O)c3ccccc3C2=O)CCCC1=O` (stereo not given) were 75% (active), -3.1 and 72%.
Taken in the same sequence, the figures for `CCOC(=O)C1=C(C)NC(=O)NC1c1ccccc1` (stereo not given) were 101% (inactive), -0.1 and 102%.
In the same order, the values of `O=S(=O)(c1cc(S(=O)(=O)C(F)(F)F)c(Cl)c(S(=O)(=O)C(F)(F)F)c1)C(F)(F)F` are 98% (inactive), -0.2 and 95%.
On to `Cc1ccc(-n2c(=O)c3cccnc3n2CC(=O)Nc2ccccc2C(F)(F)F)cc1C`, for which the % elongation was 110% (inactive) and the z-score is 0.2. The % elongation under setting [1] came to 105%.
In the same order, the values of `COC(=O)C1CCN(S(=O)(=O)c2ccc(Cl)cc2)CC1` are 103% (inactive), 0.2 and 102%.
In the same order, the values of `Cc1cc(C(=O)COc2ccc(-n3ccnc3)cc2)c(C)n1-c1ccc2c(c1)OCO2` are 103% (inactive), 0.1 and 107%.
Taken in the same sequence, the figures for `COC(=O)Cc1cnc(NC(=O)CSc2nc(C(C)C)cc(=O)[nH]2)s1` were 102% (inactive), 0.3 and 100%.
On to `CC(=O)Nc1ccccc1NC(=O)CN(C)S(=O)(=O)c1ccccc1`, for which the % elongation was 100% (inactive) and the z-score was 0. In addition, under setting [1], the % elongation amounted to 103%.
Taken in the same sequence, the figures for `CC(C)(C)CNC(=S)NN` were 98% (inactive), -0.9 and 101%.
On to `CCCC(=O)Nc1ccc(C(=O)CSc2nnc(Cc3ccccc3)o2)cc1`, for which the % elongation is 106% (inactive) and the z-score was 0.3. Besides, the % elongation under setting [1] amounted to 106%.
Take `CC(C)(C)NCC(O)COc1c(Br)ccc2c1sc1nc3n(c(=O)c12)CCCCC3` (stereo not given): the % elongation was 69% (active) and the z-score was -4.7. In addition, under setting [1], the % elongation was 96%.
In the same order, the values of `CSC(=S)Nc1ccc(C)cc1` are 100% (inactive), 0.1 and 104%.
Taken in the same sequence, the figures for `Clc1nc(Nc2ccccc2)sc1/C=N/N1CCOCC1` were 149% (inactive), 5.6 and 195%.
In the same order, the values of `CCN1CCN(C2=Nc3c(Cl)cc(Cl)c4cccc2c34)CC1` are 45% (inactive), -6.5 and 247%.
On to `CC(C)c1n[nH]c(=S)n1N`, for which the % elongation was 62% (active) and the z-score was -2.9. The % elongation under setting [1] was determined as 68%.

For the origin of these results see PubChem BioAssay AID588519 (ICCB-Longwood Screening Facility, Harvard Medical School, 2011).
